What follows are sequences tested against VEGF-A121 (Homo sapiens, UniProt P15692 SEQ:1-121) (assay: competition; TR-FRET). Settings: tags: glycan-biotinylated for SPR/FRET/AlphaLISA; Acro BioSystems, Biolegend; chain copies: 2 (stated); ssRNA; all G 2'-F; A,C,U 2'-OMe; 5' C6NH2; 3' idT.
Method: Briefly, for competition TR-FRET, 2-fold dilutions of thermally equilibrated aptamers were made in TR-FRET Buffer (50 mM MOPS, pH 7.4, 125 mM NaCl, 5 mM KCl, 50 μM CHAPS, 0.1 mg/mL BSA, 1 mM CaCl₂, and 1 mM MgCl₂). 5 μL of aptamer or control solution was added to a 15 μL mix of glycan biotinylated […] (5 nM final), ALEXA FLUOR® 647-labeled Aptamer (30 nM final), and Streptavidin-Eu (Perkin Elmer; 2.5 nM final) in a black wall low volume 384 well plate (Greiner). For control, 5 μl of 1000-fold excess of unlabeled parent aptamer or 5 μl TR-FRET buffer alone was added to the mix of ALEXA FLUOR® 647-labeled aptamer, biotin-VEGF-A, and Streptavidin-Eu. The plate was covered with a plate seal and subsequently incubated in the dark for 1 hour at room temperature. The plate was read on a Biotek CYTATION™ 5 plate reader. Samples were excited at 330 nm and fluorescent values were collected at 665 nm. Data analysis was performed by subtracting the background value and plotting as percent inhibition, normalized to baseline in the absence of competitor. The values were fit by [Inhibitor] vs. response-Variable slope (four parameters) using GraphPad Prism Version 7.0 and then normalized to aptamer control to obtain an IC₅₀ relative to parent aptamer. Data is presented as log values of relative IC₅₀.
Activity of each of these variants were tested using a time resolved competition TR-FRET assay, as described in Example 7, in which a labeled parent was competed with increasing concentrations of unlabeled variants for binding to VEGF-A₁₂₁.

Sequence of VEGF-A121 (P15692 other isoform, or with tags, fused parts or gaps): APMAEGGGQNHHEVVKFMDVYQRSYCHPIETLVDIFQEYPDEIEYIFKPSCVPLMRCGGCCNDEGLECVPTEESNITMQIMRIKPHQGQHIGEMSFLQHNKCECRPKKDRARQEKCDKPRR

First: AGGCCGCCUCCGCGCGGACCGGUUUCAUUACCGGGUUUGGCGGCUU
Second: AGGCCGCCUCCGCGCGGAGGGGUUCAUAUCCCGUUUGGCGGCUU
The binding signal of the first is higher: ~9 fold worse IC50 vs Aptamer 26 for the first, ~8 fold worse IC50 vs Aptamer 26 for the second.

Going from “AGGCCGCCUCCGUGCGGAGGGGUUUCAUUAUCCCGUUUGGCGGCUU” to “AGGCCGCCUCCGCGCGGAGAGGUUUCAUUAUCUCGUUUGGCGGCUU”, the binding signal rises from 4 fold worse IC50 vs Aptamer 26 to ~7 fold worse IC50 vs Aptamer 26.

With “AGGCCGCCUCCGCGCGGAGAGGGUUCAUUCCCUCGUUUGGCGGCUU” the binding signal was ~9 fold worse IC50 vs Aptamer 26.

From patent US20220098591, “STEM-LOOP COMPOSITIONS AND METHODS FOR INHIBITING VASCULAR ENDOTHELIAL GROWTN FACTOR” (DRIVE THERAPEUTICS LLC, published 2022)
